The values below come from PubChem BioAssay AID2551 (National Center for Advancing Translational Sciences (NCATS), 2010).

Structures are written as SMILES. The campaign covered roughly 310,000 compounds. About 17,000 (5.5%) were called active. Roughly 11% stayed inconclusive and do not appear here. The list comes from a sample in which actives are over-represented; it also holds similar structures and randomly drawn compounds. Unmarked numbers belong to inactive results. Calls come from the whole dose curve; as a rule, active = well fitted inhibition curve with a large enough effect; inconclusive = small, poorly fitted or top-dose-only effect, or effect the other way; inactive = no such curve, though single readings can be large or run the other way.
% is set by controls: 0 for no effect and ±100 for the full control effect; potency is the fitted concentration of half-maximal effect.

Nuclear receptor ROR-gamma (Mus musculus), sequence (P51450 whole entry, looked up, the tested form may be a part): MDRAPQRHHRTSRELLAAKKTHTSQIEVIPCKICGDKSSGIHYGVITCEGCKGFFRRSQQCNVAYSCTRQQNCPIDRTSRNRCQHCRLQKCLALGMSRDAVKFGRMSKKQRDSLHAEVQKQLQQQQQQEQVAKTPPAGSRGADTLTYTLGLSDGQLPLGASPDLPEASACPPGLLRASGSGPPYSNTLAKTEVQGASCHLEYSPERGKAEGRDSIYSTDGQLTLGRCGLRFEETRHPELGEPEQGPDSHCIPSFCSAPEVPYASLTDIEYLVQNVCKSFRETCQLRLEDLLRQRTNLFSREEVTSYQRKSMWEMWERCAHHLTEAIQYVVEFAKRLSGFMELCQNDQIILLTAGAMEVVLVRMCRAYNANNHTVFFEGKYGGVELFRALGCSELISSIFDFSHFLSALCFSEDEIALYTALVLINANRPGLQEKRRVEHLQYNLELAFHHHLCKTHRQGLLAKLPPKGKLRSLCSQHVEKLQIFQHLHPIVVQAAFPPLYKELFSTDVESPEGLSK

The target in the experiment is Nuclear receptor ROR-gamma (Mus musculus) (UniProt P51450). In words: qHTS for inhibitors of ROR gamma transcriptional activity. Note: nearly all actives have a fitted effect of over 60% in size. The conditions noted are these: Drosophila S2 Gal4-RORgamma UAS-luciferase reporter, 20 h; series mostly up to 53.6 µM; activity change, negative = inhibition: at the top concentration. The procedure, abridged:
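Using a luciferase readout, inhibitors were identified by reduced reporter activity in Drosophila cells coexpressing a copper-inducible Gal4–ROR gamma fusion and UAS-driven Photinus luciferase, incubated 20 hr after 700 uM copper sulfate.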
For orientation: In qHTS, concentration-response curves come from the screen itself.
With `O=C(COCc1cc(-c2ccc3c(c2)OCO3)on1)N1CCN(c2cccc(Cl)c2)CC1`, the “activity change, negative = inhibition” value was 4.21%.
On to `O=C(NCC(=O)N1CCC2(CC1)NCCc1[nH]cnc12)c1ccc(Br)cc1`, for which the “activity change, negative = inhibition” value is -10.7%.
Take `CC1C(=O)Nc2ccc(S(=O)(=O)N3CCN(c4ccccc4F)CC3)cc2NC1=O` (stereo not given): the “activity change, negative = inhibition” value was 31.3%.
Same read-out and setting: in the case of `Cc1ccc(CNC(=O)Cc2cn(C)c3ccccc23)cc1` it was 24.8%; in that of `Cc1ccc2nc(NCCCNC(=O)c3cnccn3)c(C#N)cc2c1`, -1.25%.
The same measure, in the same setting: in the case of `C=CCn1cc(Cl)cc(C(=O)Nc2ccccc2)c1=O` it was 14.3%.
Still for that read-out and setting: in the case of `CCNC(=O)CCc1nc(-c2ccc(C)cc2)no1` it was 34.1%; in that of `COc1cccc(/C=N/Nc2ccc(Cl)nn2)c1`, -7.53%.
As for `Cc1ccc(/C=C/C(=O)Nc2ccc([N+](=O)[O-])c(NC(=O)/C=C/c3ccc(C)o3)c2)o1`, the “activity change, negative = inhibition” value was 4.73%.
The same measure, in the same setting: as for `Cc1nccn1CC(=O)N/N=C/c1ccc(O)c(O)c1`, the figure is -18%; as for `COc1ccc(OC)c(S(=O)(=O)n2c([N+](=O)[O-])cnc2C)c1`, -5.1%; as for `O=C(c1cnn(-c2ccc(Cl)cc2)c1)c1ccccc1O`, -38.1%.
Turning to `O=C(Cc1ccccc1)NC(=S)Nc1ccc(N2CCCCC2)cc1`, the Potency was 2.24 µM (active).
Regarding `Cc1noc(C)c1CCC(=O)N1CCCC(CO)(Cc2ccccc2)C1` (stereo not given), the “activity change, negative = inhibition” value is 26.1%.
`c1cnc(N2CCN(c3ccc4ccccc4n3)CC2)nc1`: the “activity change, negative = inhibition” value was -20.4%.
Take `COCCNc1nc(N)c([N+](=O)[O-])c(N2CCCCCC2)n1`: the “activity change, negative = inhibition” value is 21.8%.
The same measure, in the same setting: in the case of `CCc1ccc(N(C(=O)c2csnn2)C(C(=O)NC2CCCCC2)c2cccnc2)cc1` (stereo not given) it was 15.8%.
The same measure, in the same setting: as for `O=C1c2ccccc2S(=O)(=O)N1Cc1c(F)cccc1Cl`, the figure is 14.6%.
Same read-out and setting: as for `Cc1cnc(CN(C)C(=O)C2CCC(=O)N(CCc3cccc(F)c3)C2)[nH]1` (stereo not given), the figure is -3.15%; as for `CCn1c(SCC(=O)NCC2CCCO2)nc2cc(S(=O)(=O)N3CCCCC3)ccc21` (stereo not given), 29.2%.
As to `COc1cccc(NC(=S)N(Cc2ccc(C)cc2)Cc2ccccn2)c1`, the “activity change, negative = inhibition” value is -103%.
In the case of `CC1(C)c2[nH]c3ccccc3c2C[C@H]2C(=O)N(N)CC(=O)N21`, the “activity change, negative = inhibition” value is 6.7%.
Still for that read-out and setting: as for `COC(=O)c1nc(NC(=O)c2ccccc2)n[nH]1`, the figure is 7.37%.
`COc1ccc(CCNS(=O)(=O)c2cn(C)nc2C)cc1`: the “activity change, negative = inhibition” value is 0.968%.
With `CCOC(=O)N1CCN(C(=O)C(C)NC(=O)c2ccco2)CC1` (stereo not given), the “activity change, negative = inhibition” value was 10.7%.
The same measure, in the same setting: as for `CCN1CC=C2C(C#N)=C(N)C(C#N)(C#N)[C@H](c3ccoc3)[C@H]2C1`, the figure is -34.4%; as for `COC(=O)CN1C(=O)[C@H]2[C@@H](C3CC3)N3C(=O)CN(Cc4ccc(-c5ccccc5)cc4)C(=O)[C@@]3(Cc3ccccc3)[C@H]2C1=O`, 16.4%.
Still for that read-out and setting: in the case of `CCCC[C@]12Cc3cc(OC)c(OC)cc3C(O1)C1=C(CC3(CCCCC3)OC1=O)O2` it was 3.02% [at 10 µM]; in that of `CC(=O)N1CCCc2cc(S(=O)(=O)N3CCCC(C(=O)NCc4ccc(Cl)cc4)C3)ccc21` (stereo not given), 9.44%.
Consider `CCc1ccc(/C=N/NC(=O)c2ccc(OC3CCCC3)cc2)s1`, for which the Potency is 11.2 µM (active).
Turning to `CCOC(=O)c1cc2c(nc1NC(=S)Nc1ccccc1)CC(C)(CC)OC2` (stereo not given), the Potency was 3.55 µM (active).
Regarding `O=C1C=CC(=O)N1c1ccc(N2CCCCC2)cc1`, the Potency was 5.62 µM (active).
`c1ccc(-c2cc(N3CCCCC3)c3ccccc3n2)cc1`: the Potency is 14.1 µM (active).
As for `CCc1nc2cccnc2n1-c1ccc(C(=O)O)cc1`, the “activity change, negative = inhibition” value was 14.3%.
Take `Cc1ccc(CN(Cc2cccnc2)C(=S)Nc2cccc(Cl)c2C)cc1`: the Potency was 3.98 µM (active).
Take `CCCNC(=O)C(=O)Nc1cc2c3c(c1)CCC(=O)N3CCC2`: the “activity change, negative = inhibition” value was -25.3%.
In the case of `C/C(Cc1ccccc1)=N\NC(=O)CNC(=O)c1ccccc1Cl`, the “activity change, negative = inhibition” value is 22.1%.
The same measure, in the same setting: in the case of `O=C(CNC(=O)[C@@H]1Cc2ccccc2CN1)NC1CCCCC1` it was -15.9%; in that of `CCCCCC1CC(COc2ccccc2)OC1=O` (stereo not given), 26.8%.
As to `Cn1c(CCCOc2ccc(Cl)cc2Cl)n[nH]c1=S`, the Potency was 6.31 µM (active).
For `O=[N+]([O-])c1ccc(N2CCN(c3ccc(F)cc3)CC2)cn1`, the “activity change, negative = inhibition” value was 14.3%.
Still for that read-out and setting: in the case of `Cc1c(C)c2ccc(OCC(=O)N3CCC(C(=O)O)CC3)c(C)c2oc1=O` it was -15.9%; in that of `O=C(O)c1ccc(/C=N/NC(=O)c2ccc(Br)cc2)cc1`, -14.5%.
The same measure, in the same setting: in the case of `O=C(N/N=C/c1ccc(O)cc1)/C(=C/c1ccc([N+](=O)[O-])cc1)NC(=O)c1ccccc1` it was 4.46%.
Take `Cc1cccc(NC(=S)NCCc2ccc(Cl)cc2)c1C`: the Potency was 5.62 µM (active).
Turning to `Cc1ccc(C(C)C)cc1OCC(=O)Nc1ccccc1N1CCCC1`, the “activity change, negative = inhibition” value is 2.35%.
The same measure, in the same setting: in the case of `CCOc1cccc(-c2nnc(SCC(=O)NC3CC3)n2C)c1` it was -31.3%; in that of `CC(C)(C)c1ccc(C(=O)N2CCC(C(=O)N3CCCCC3)CC2)cc1`, 17.5%; in that of `CN(C)CCN(Cc1ccccc1)S(=O)(=O)c1csc(C(N)=O)c1`, -20.5%.
For `Cc1cc(C)n(-c2nc(SCC(=O)N3CCCC3)c3c4c(sc3n2)CCCC4)n1`, the Potency was 6.31 µM (active).
On to `Cc1nnc(SCC(=O)NCc2ccccc2)s1`, for which the “activity change, negative = inhibition” value is 30.7%.
On the same count and under the same terms, in the case of `Cc1ccc(NC(=O)CCN2C(=O)c3ccccc3C2=O)cc1C` it was 2.87%; in that of `COc1cccc(N(CC(=O)NC2CCCC2)C(=O)CCCC(=O)Nc2ccccn2)c1`, 5.39%.
For the compound `CC1(C)C2CC=C(/C=N/NC(=O)c3ccc(Cl)cc3)C1C2` (stereo not given), the Potency is 12.6 µM (active).
Take `CCOC(=O)N1CCN(C(c2cccnc2)c2ccc3cccnc3c2O)CC1` (stereo not given): the Potency is 4.47 µM (active).
